Experimental findings from the supplement of paper PMC8728848 are described below.

Only a selection was taken, and the strongest signals are over-represented in it overall.

The subject of this experiment is Gal6S(b1-4)GlcNAc6S. In words: glycan array binding signal (z-score within array); higher = stronger binding. The note with it: glycan notation: IUPAC condensed, linker removed. An outline of the steps: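 The binding signal is a Z-score computed within each array. Data were drawn from 3228 arrays in the Consortium for Functional Glycomics database, restricted to those with a known protein sequence. Scores were averaged over arrays of the same protein sequence at different concentrations or buffers, and over linkers, and negative values can be taken as non-binding.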
For Wza (Escherichia coli), P0A930, the “glycan array binding signal (z-score)” value worked out at 0.571. Turning to Epa22, the “glycan array binding signal (z-score)” value was 12.6. As for “AgI/II Vhelical-GFP (Streptococcus mutans)”, the “glycan array binding signal (z-score)” value turned out to be 2.17.
